Shown are actives, neighbours in structure and some others; about 2.1% of the full set was active somewhere.
NFkB SMM = NF-kappa-B p105 (human) binding; P19838; calls only; hit rate 1.3% among 17,000; Small molecule microarray, anti-His fluorescence binding; AID 624139;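 active means spot fluorescence over background significantly raised, with a chance value under 7% in all four replicate spots of the compound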;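 further: probe protein is his-tagged human p50 processed subunit at 1 µg/ml; raw spot fluorescence signals with no normalization applied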
Myc binder = binds human c-Myc on microarray; P01106; small molecule microarray, His-c-Myc binding, anti-His fluorescence; calls only; hit rate 1.5% among 17,000; AID 624141;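 active means spot fluorescence over background with P-value below 7% in all four replicate spots, showing protein binding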;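 further: score is binary with 100 for all four spots passing and 0 otherwise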
p53 mut binder = mutant p53 (human) binding | small molecule microarray binding, anti-GST fluorescence | calls only | hit rate 0.4% among 17,000;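 active means compounds whose four printed spots each glow above background more than chance allows, each with a p-value under 7%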
STAT3 binder = binds human STAT3 on microarray. P40763. Small molecule microarray, His-STAT3 binding, anti-His fluorescence. calls only. hit rate 0.2% among 17,000. AID 624138;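 active means compounds whose four printed spots each show fluorescence over background unusually high for their array block, chance value under 7%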
Target sequence (P40763 whole entry, looked up): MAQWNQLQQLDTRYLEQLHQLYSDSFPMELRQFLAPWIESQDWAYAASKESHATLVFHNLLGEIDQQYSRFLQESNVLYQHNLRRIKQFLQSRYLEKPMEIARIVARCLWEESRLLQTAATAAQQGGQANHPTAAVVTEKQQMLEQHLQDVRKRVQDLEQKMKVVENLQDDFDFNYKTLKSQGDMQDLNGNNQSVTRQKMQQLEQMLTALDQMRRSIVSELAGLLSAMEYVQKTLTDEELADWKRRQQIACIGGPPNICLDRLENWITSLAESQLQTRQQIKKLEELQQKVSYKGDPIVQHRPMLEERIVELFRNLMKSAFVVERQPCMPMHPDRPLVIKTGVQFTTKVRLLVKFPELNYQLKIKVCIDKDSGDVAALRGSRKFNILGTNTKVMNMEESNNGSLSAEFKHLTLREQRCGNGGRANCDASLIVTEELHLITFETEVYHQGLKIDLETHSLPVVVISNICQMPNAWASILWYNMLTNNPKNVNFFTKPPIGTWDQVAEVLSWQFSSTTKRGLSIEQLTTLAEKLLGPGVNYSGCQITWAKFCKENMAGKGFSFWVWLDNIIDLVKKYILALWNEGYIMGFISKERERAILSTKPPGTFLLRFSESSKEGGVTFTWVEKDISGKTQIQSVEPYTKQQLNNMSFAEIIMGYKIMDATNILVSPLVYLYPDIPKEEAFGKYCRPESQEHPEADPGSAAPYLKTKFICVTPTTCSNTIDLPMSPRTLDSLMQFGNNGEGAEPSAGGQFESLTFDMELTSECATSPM
Numbers without * were called inactive; i = inactive; + = active, no number.

SMILES | NFkB SMM | Myc binder | p53 mut binder | STAT3 binder
CC(=O)c1c(C)n(Cc2ccccc2)c2c(Cl)c(Cl)c(Cl)c(OCC(=O)O)c12 | i | i | i | i
Cc1ccc2c(c1)Cc1c(C(=O)NC3CCCCC3)nn(-c3ccc(Cl)cc3Cl)c1-2 | + | i | i | i
CC(CO)NC(=O)C1C=C2c3cccc4[nH]cc(c34)CC2N(C)C1 (centres undefined) | i | + | i | i
CO[C@H]1[C@@H](O)[C@@H](C)O[C@@H](OC2CCC3(C)C(CC[C@@H]4[C@@H]3CCC3(C)C(C5=CC(=O)OC5)C(O)CC43O)C2)[C@@H]1O (some centres undefined) | i | i | i | i
CC1CCC/C=C/C2CC(O)CC2C(O)/C=C\C(=O)O1 (centres undefined) | i | i | i | i
CCn1cnc2c(Nc3cccc(Cl)c3)nc(N[C@@H]3CCCC[C@@H]3N)nc21 | i | + | i | i
CCC(C)[C@H]1C(=O)O[C@H](C(C)C)C(=O)N(C)[C@@H](C(C)C)C(=O)O[C@H](C(C)C)C(=O)N(C)[C@@H](C(C)C)C(=O)O[C@H](C(C)C)C(=O)N1C (some centres undefined) | + | i | i | i
Oc1cc2c(cc1O)C1c3ccccc3CNC1CC2 (centres undefined) | i | i | i | i
CC(C)[C@H]1C(=O)N2CCC[C@H]2[C@]2(O)O[C@](NC(=O)[C@@H]3C=C4c5cccc6[nH]cc(c56)C[C@H]4N(C)C3)(C(C)C)C(=O)N12 | i | i | i | i
CCC(CO)NC(=O)C1C=C2c3cccc4[nH]cc(c34)CC2N(C)C1 (centres undefined) | + | + | i | i
Cc1cc(SCc2sc(-c3ccc(C(F)(F)F)c(F)c3)nc2C)ccc1OCC(=O)O | i | + | i | i
CC[C@@H]1/C=C\C=C\C[C@H](C)[C@@H](O)[C@](C)(O)C(=O)[C@H](C)[C@@H](O)[C@H](C)C(=O)[C@H](C)[C@@H](O)[C@H](C)/C=C/C(=O)O[C@H]2[C@@H](C)[C@@H](CC1)O[C@@]1(CC[C@@H](C)[C@@H](C[C@H](C)O)O1)[C@@H]2C | i | i | i | i

Screening data as filed in PubChem BioAssay.
